About 90 (0.9%) of roughly 9,900 compounds were called active. Roughly 2% stayed inconclusive and do not appear here. The sample as a whole holds a higher share of actives than the screen did. Values without a mark were called inactive.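 Rule for the calls: active = mean normalized replicate activity at least 50 and at least half of replicates each reaching 50; inconclusive = only one of the two criteria met; inactive = neither criterion met.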
Test: YAP1 pathway inhibitors via CTGF transcript, primary screen, DLD1 colon cancer cells, RT-qPCR, single point (AID 743449);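 note: 0% = neutral control wells and 100% = dasatinib control wells; higher means stronger suppression of CTGF expression like dasatinib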
Conditions: DLD1 CTGF mRNA qPCR, 24 h; at 12.5 µM; hits give high values

SMILES	inhibition
CCCNC(=O)N1C[C@@H]2[C@H](c3ccccc31)[C@@H](CO)N2Cc1cccc(OC)c1	-37.6%
CCNC(=O)[C@@H]1[C@@H](CO)[C@@H]2Cn3c(cccc3=O)[C@H]1N2C(=O)Nc1cc(F)ccc1F	-43%
COCC(=O)NC[C@@H]1[C@@H](c2ccccc2)[C@H](CO)N1C(=O)c1ccccc1	19.2%
CCC(=O)N1C[C@@H](C)[C@@H](OC)CN(C)C(=O)c2cc(NC(=O)Nc3ccc(Cl)cc3)ccc2OC[C@H]1C	-27.4%
COc1ccccc1NC(=O)N1CCCCN2[C@H](CO)[C@H](c3ccc(-c4cccc(C#N)c4)cc3)[C@@H]2C1	52.5% (active)
COc1ccccc1C(=O)Nc1ccc2c(c1)C(=O)N(C)C[C@@H](OC)[C@@H](C)CN(C(C)=O)[C@@H](C)CO2	-6.31%
C[C@@H]1CCCCO[C@@H](CN(C)Cc2ccc(C(=O)O)cc2)[C@H](C)CN([C@H](C)CO)C(=O)c2cc(N(C)C)ccc2O1	-3.21%
CCc1nc(N2[C@@H](C#N)[C@@H](c3ccccc3-c3ccc(F)cc3)[C@@H]2CO)sc1C	10.1%
O=C(C[C@H]1C[C@@H]2c3cc(NC(=O)C4CCC4)ccc3O[C@@H]2[C@H](CO)O1)NC1CCCC1	-3.69%
C[C@H](CO)N1C[C@H](C)[C@@H](CN(C)S(=O)(=O)c2cccs2)Oc2ccc(NC(=O)Nc3cccc4ccccc34)cc2C1=O	3.66%
O=C(c1ccccc1F)N1CC[C@H]2[C@H](CO)Nc3ccc(Br)cc3[C@H]21	-3.54%
C[C@@H]1CN([C@@H](C)CO)C(=O)c2ccccc2-c2ccccc2CO[C@@H]1CN(C)Cc1ccccc1C(F)(F)F	-64.4%
O=C(CN1CCOCC1)N[C@@H]1CC[C@@H](CCn2cc(C3CC3)nn2)O[C@H]1CO	-8.58%
CCC(=O)N1Cc2cc(C(=O)NCc3cccc(F)c3)nc(-c3cccc(C4=CCCC4)c3)c2[C@H]1CCO	50.2% (active)
C[C@H](CO)N1C[C@H](C)[C@@H](CN(C)C(=O)Nc2ccc3c(c2)OCO3)Oc2c(NC(=O)c3nc4ccccc4s3)cccc2C1=O	46.6%
C[C@@H]1CN([C@@H](C)CO)C(=O)c2c(c3ccccc3n2C)-c2ccccc2CO[C@@H]1CN(C)Cc1cccc(C(F)(F)F)c1	-39%
C[C@@H]1CN([C@H](C)CO)C(=O)CCCn2nncc2CO[C@@H]1CN(C)Cc1cccc(C(F)(F)F)c1	61.3% (active)
COc1cccc(-c2ccc([C@@H]3[C@@H](C#N)N(C(=O)Cc4ccncc4)[C@@H]3CO)cc2)c1	50.4% (active)
O=C(C[C@H]1CC[C@H]2[C@@H](COC[C@@H](O)CN2C(=O)c2cccnc2)O1)NCC1CC1	6.53%
C/C=C/c1ccc([C@@H]2[C@@H](C#N)N(c3nc(CC)cs3)[C@@H]2CO)cc1	44.5%
C[C@@H]1CN([C@H](C)CO)C(=O)CCCn2nncc2CO[C@H]1CN(C)Cc1cccc(C(F)(F)F)c1	20.5%
COc1ccccc1CN1[C@@H]2c3ccc(C4=CCCC4)c(=O)n3C[C@H]1[C@H](CO)[C@H]2C(=O)N(C)C	2.56%
CO[C@@H](CN(C)S(=O)(=O)c1ccc(C)cc1)[C@@H](C)CN([C@@H](C)CO)S(=O)(=O)c1cccc(Cl)c1	38.7%

From PubChem BioAssay AID743449 (Broad Institute, 2014)
